{"source": "the antibiotic and cytotoxicity screens of Wong et al. (2023)", "note": "Screen size: about 39,000 compounds; about 3,300 (8.5%) were called active. Only a selection was taken, and actives are over-represented in it overall.", "data": [{"tested_on": "HepG2", "experiment": "cytotoxicity call (relative viability < 0.9)", "conditions": "10 µM", "values": [{"smiles": "C[C@@H]1CN([C@@H](C)CO)C(=O)Cc2cc(NC(=O)Nc3cccc4ccccc34)ccc2O[C@H]1CN(C)S(=O)(=O)c1cccs1", "cytotoxicity call": "inactive"}, {"smiles": "C[C@H](CO)N1C[C@H](C)[C@H](CN(C)C(=O)Nc2ccc(F)cc2)Oc2ccc(NC(=O)Nc3ccc(C(F)(F)F)cc3)cc2CC1=O", "cytotoxicity call": "inactive"}, {"smiles": "Cn1cnc(S(=O)(=O)N2CC[C@@H](O)[C@@H]2Cc2cnn(C)c2)c1", "cytotoxicity call": "inactive"}, {"smiles": "C[C@@H]1CN([C@@H](C)CO)C(=O)c2cc(C#CCN(C)C)cnc2O[C@@H]1CN(C)C(=O)CN1CCOCC1", "cytotoxicity call": "inactive"}, {"smiles": "C[C@H]1CN([C@@H](C)CO)C(=O)c2cc(NS(=O)(=O)c3cn(C)cn3)ccc2O[C@H]1CN(C)C(=O)Nc1ccc(F)cc1", "cytotoxicity call": "inactive"}, {"smiles": "C[C@@H]1[C@@H]([Si](C)(C)F)[C@H](CC(=O)N2Cc3ccccc3C[C@H]2CO)O[C@@]12C(=O)N(c1ccccc1)c1ccccc12", "cytotoxicity call": "inactive"}, {"smiles": "CC(=O)O[C@H]1CC[C@]2(C)[C@H]3CC[C@]4(C)C(=CC(=O)O[C@H]4c4ccoc4)[C@]3(C)[C@H](OC(C)=O)C[C@H]2C1(C)C", "cytotoxicity call": "inactive"}, {"smiles": "Cc1noc(C)c1NC(=O)N(C)C[C@H]1Oc2ccc(NC(=O)Nc3cccc4ccccc34)cc2C(=O)N([C@H](C)CO)C[C@@H]1C", "cytotoxicity call": "inactive"}, {"smiles": "CC(C)(C)[S@](=O)N1Cc2cc(C(=O)N[C@@H]3CCN(Cc4ccccc4)C3)nc(-c3cccc(-c4ccncc4)c3)c2[C@@H]1CCO", "cytotoxicity call": "inactive"}, {"smiles": "O=C1c2c(O)cccc2C(C2OC(CO)C(O)C(O)C2O)c2cc(CO)cc(O)c21", "note": "(stereo unspecified)", "cytotoxicity call": "active"}, {"smiles": "C[C@@H]1CN([C@H](C)CO)C(=O)Cc2cc(NC(=O)Nc3ccc(C(F)(F)F)cc3)ccc2O[C@@H]1CN(C)S(=O)(=O)c1ccc(Cl)cc1", "cytotoxicity call": "active"}, {"smiles": "C[C@H](CO)N1C[C@H](C)[C@H](CN(C)Cc2ccc(C(F)(F)F)cc2)Oc2ccc(NS(C)(=O)=O)cc2CC1=O", "cytotoxicity call": "inactive"}, {"smiles": "Cc1ccc(S(=O)(=O)N(C)C[C@H]2OCCCC[C@@H](C)Oc3ccc(NS(=O)(=O)c4ccc(Cl)cc4)cc3C(=O)N([C@H](C)CO)C[C@H]2C)cc1", "cytotoxicity call": "inactive"}, {"smiles": "COc1ccc(OCCN2CCC(C(=O)N[C@@H](c3ccc(F)cc3)c3ccc4ccccc4n3)CC2)cc1", "cytotoxicity call": "active"}, {"smiles": "C[C@H](CO)N1C[C@H](C)[C@H](CN(C)C(=O)NC2CCCCC2)Oc2ccc(NC(=O)Nc3ccc(C(F)(F)F)cc3)cc2CC1=O", "cytotoxicity call": "inactive"}, {"smiles": "CCC(=O)N[C@@H]1CC[C@@H](CC(=O)OC)O[C@@H]1CO", "cytotoxicity call": "inactive"}, {"smiles": "CN1CC(=O)NC1=O", "cytotoxicity call": "inactive"}, {"smiles": "CCNC(=O)C[C@H]1CC[C@H]2[C@@H](COC[C@H](O)CN2C(=O)Nc2c(C)noc2C)O1", "cytotoxicity call": "inactive"}, {"smiles": "C[C@@H]1CN([C@H](C)CO)S(=O)(=O)c2ccc(C#Cc3ccncc3)cc2O[C@H]1CN(C)S(=O)(=O)c1ccc(F)cc1", "cytotoxicity call": "active"}, {"smiles": "COc1ccc(-c2cc(=O)c3c(O)cc(O[C@@H]4O[C@H](CO[C@@H]5O[C@@H](C)[C@H](O)[C@@H](O)[C@H]5O)[C@@H](O)[C@H](O)[C@H]4O)cc3o2)cc1O", "cytotoxicity call": "inactive"}, {"smiles": "C[C@@H]1CN([C@H](C)CO)C(=O)Cc2cc(NS(=O)(=O)c3cn(C)cn3)ccc2O[C@@H]1CN(C)Cc1ccc2c(c1)OCO2", "cytotoxicity call": "inactive"}, {"smiles": "C[C@@H]1CN([C@H](C)CO)C(=O)c2cccc(NC(=O)Nc3ccc(C(F)(F)F)cc3)c2O[C@H]1CN(C)Cc1ccc(Cl)c(Cl)c1", "cytotoxicity call": "inactive"}, {"smiles": "C[C@@H]1CN([C@@H](C)CO)C(=O)c2cccc(NC(=O)Nc3ccc4c(c3)OCO4)c2O[C@H]1CN(C)Cc1ccc(Cl)c(Cl)c1", "cytotoxicity call": "inactive"}, {"smiles": "CCCCCCCCCCCCCCCC[N+](C)(C)CCN(Cc1ccc(OC)cc1)c1ncccn1", "cytotoxicity call": "active"}, {"smiles": "C[C@@H]1CN([C@@H](C)CO)C(=O)c2cc(NS(=O)(=O)c3ccccc3)ccc2O[C@H]1CN(C)Cc1ccc(Cl)c(Cl)c1", "cytotoxicity call": "inactive"}, {"smiles": "CCOC(=O)c1cc2c(c(-c3cccc(C#CCN(C)C)c3)n1)[C@@H](CCO[Si](C)(C)C(C)(C)C)N([S@](=O)C(C)(C)C)C2", "cytotoxicity call": "active"}, {"smiles": "O=C(C[C@@H]1CC[C@@H]2[C@H](COC[C@@H](O)CN2C(=O)c2ccccc2)O1)NCCCN1CCOCC1", "cytotoxicity call": "inactive"}, {"smiles": "C[C@H](CO)N1C[C@H](C)[C@H](CN(C)Cc2ccc(Oc3ccccc3)cc2)Oc2ccc(NC(=O)C3CC3)cc2C1=O", "cytotoxicity call": "inactive"}, {"smiles": "NC[C@@](O)(CS(=O)(=O)O)c1ccc(Cl)cc1", "cytotoxicity call": "inactive"}, {"smiles": "CSc1nc(=O)c(CCO)c(C)[nH]1", "cytotoxicity call": "inactive"}, {"smiles": "C[C@@H]1CCCCO[C@@H](CN(C)S(=O)(=O)c2ccc(F)cc2)[C@@H](C)CN([C@@H](C)CO)C(=O)c2cc(NC(=O)Nc3cccc4ccccc34)ccc2O1", "cytotoxicity call": "inactive"}, {"smiles": "C[C@H]1CN([C@@H](C)CO)C(=O)Cc2cc(NC(=O)c3ccncc3)ccc2O[C@@H]1CN(C)S(=O)(=O)c1cccs1", "cytotoxicity call": "inactive"}, {"smiles": "COc1ccc2c3c([nH]c2c1)[C@@H](CO)N(C[C@]13CCN(CC1)CC1CCCCC1)C(=O)Nc1cccc(c1)F", "cytotoxicity call": "active"}, {"smiles": "C[C@H]1CN([C@@H](C)CO)C(=O)c2cccc(NC(=O)Nc3ccc(F)cc3)c2O[C@@H]1CN(C)S(=O)(=O)c1cn(C)cn1", "cytotoxicity call": "active"}, {"smiles": "O=C(Nc1cccc([N+](=O)[O-])c1)C(=O)NC1CC1", "cytotoxicity call": "inactive"}, {"smiles": "O=C(CCCl)NCCc1ccccc1", "cytotoxicity call": "inactive"}, {"smiles": "C[C@H](CO)N1C[C@H](C)[C@H](CN(C)Cc2cncnc2)Oc2cc(C#CC3CCCC3)ccc2S1(=O)=O", "cytotoxicity call": "inactive"}, {"smiles": "CN(C)CCCN1C(=O)[C@@]2(Cc3ccccc31)c1ccccc1C(=O)N(Cc1ccccc1)[C@H]2c1ccc(CO)cc1", "cytotoxicity call": "inactive"}, {"smiles": "COCCN(C)C(=O)c1ccc2nnc([C@H]3CN(S(C)(=O)=O)CCN3C)n2c1", "cytotoxicity call": "inactive"}, {"smiles": "CCCc1ccc2c(c1)CNCCC2", "cytotoxicity call": "inactive"}, {"smiles": "C[C@@H]1CN([C@@H](C)CO)C(=O)c2cc(NC(=O)Nc3ccc(F)cc3)ccc2O[C@@H](C)CCCCO[C@@H]1CN(C)C(=O)c1ccccc1", "cytotoxicity call": "inactive"}, {"smiles": "CC(C)(O)C#Cc1cccc(-c2nc(C(=O)Nc3ccc(-c4ccccc4)cc3)cc3c2[C@@H](CCO)N(S(=O)C(C)(C)C)C3)c1", "note": "(stereo partly specified)", "cytotoxicity call": "active"}, {"smiles": "Cc1noc(C)c1NC(=O)Nc1ccc2c(c1)CC(=O)N([C@H](C)CO)C[C@H](C)[C@@H](CN(C)Cc1ccc(C(=O)Nc3ccccc3N)cc1)O2", "cytotoxicity call": "inactive"}, {"smiles": "C[C@@H]1CCCCO[C@@H](CN(C)S(=O)(=O)c2ccc(F)cc2)[C@@H](C)CN([C@@H](C)CO)C(=O)c2cc(NC(=O)Nc3ccc(C(F)(F)F)cc3)ccc2O1", "cytotoxicity call": "active"}, {"smiles": "COc1ccc2c3c([nH]c2c1)[C@H](CO)N(Cc1cc(ccc1F)F)C[C@]13CCN(CC1)C(=O)CN(C)C", "cytotoxicity call": "inactive"}, {"smiles": "C#CCN([C@H](/C=C/C1CC1)[C@@H](O)CCn1cc(-c2ccc(C(=O)NO)s2)nn1)[C@@H](Cc1ccccc1)C(=O)OC", "cytotoxicity call": "inactive"}]}]}
